Screening results deposited in PubChem BioAssay by National Center for Advancing Translational Sciences (NCATS).
Shown are actives, neighbours in structure and some others; about 2.4% of the full set was active somewhere.
D2 PAM-1: human D2 receptor positive allosteric modulation. P14416. DiscoveRx D2 beta-arrestin cells, luminescence, 90 min; 100% = 57 uM dopamine signal. potentiation, % (test concentration not listed). 0.23% of 360,000 active; in the data active = potentiation above about 50%; inconclusive = mostly about 30% to 49%
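PathHunter beta-arrestin assay in DiscoveRx D2 cells. Compounds were added with an EC20 of dopamine (50 nM final) for 90 min at 37 deg C. Luminescence was read 1 h after detection reagent, with 57 uM dopamine as the EC100 control.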
D2 ag-1: D2 dopamine receptor (human) agonism. P14416. HEK293 T-REx D2 cells, calcium flux agonist mode. activation, % at 2 µM. 0.53% of 340,000 active. AID 485358;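 active = activation over 3 SD above normal in the single-dose calcium agonist read, cut at about 30% in these data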; note: 0% is about no effect
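Tetracycline-induced HEK293 T-REx cells with force-coupled D2 receptor, plated overnight at 30 C, loaded with no-wash calcium dye. After a 10 s baseline, compound was pin-added and calcium flux read kinetically for 180 s; calcium rises flagged agonists.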
D2 ag-2: human D2 receptor agonism in beta-arrestin assay | P14416 | DiscoveRx PathHunter D2 beta-arrestin, luminescence, 90 min; 100% = 57 uM dopamine signal | activation, % (no concentration beside the values) | 0.084% of 360,000 active; in the data active = activation above about 40%; inconclusive = between about 15% and that limit
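DiscoveRx PathHunter D2 beta-arrestin cells (2,100/well) attached overnight, then compound-stimulated 90 min at 37 C in HBSS/10 mM HEPES/0.1% Tween-20 buffer; beta-galactosidase complementation read by luminescence after 1 h at ambient temperature. Dopamine 57 uM final (EC100) as control.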
D2 antagonist: antagonists of human D2 dopamine receptor; P14416; HEK293 TREx D2 cells, calcium flux, dopamine EC80; inhibition, % at 10 µM; 2% of 340,000 active; AID 485344; in the data active = inhibition above about 30%; inactive = below that, where a call was filed; note: 0% is about no effect
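Tetracycline-induced HEK293 TREx cells expressing D2 receptor forced-coupled to calcium signalling, loaded with no-wash calcium dye. Compounds added and calcium flux read 180 s, then dopamine added at EC80 and read a further 180 s.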
D2 PAM-2: D2 dopamine receptor (human) potentiation; 0.34% of 340,000 active; potentiation, % at 10 µM; HEK293 T-REx D2, calcium flux, EC20 dopamine potentiation; P14416; AID 485347;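 active = potentiation over 3 SD above the plate norm, cut at about 30% in these data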; note: 0% is about no effect
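Primary screen. Calcium kinetics in induced HEK293 T-REx D2 cells: compound pre-addition 180 s, EC20 dopamine, 180 s more.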
D3 arrestin ag: D3 receptor agonism confirmed, beta-arrestin readout; Potency, µM (titrated, usually from 76.9 µM), without a hit: at the highest dose activation, most hits filed as activators; shares compounds with D2 ag-1; DiscoveRx D3 beta-arrestin cells, luminescence, 90 min; 4% of 2,300 active;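 note: potency is the fitted concentration of half-maximal effect; 100% = dopamine control response; nearly all actives have a fitted effect of over 70% in size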
Target sequence (P35462 whole entry, looked up): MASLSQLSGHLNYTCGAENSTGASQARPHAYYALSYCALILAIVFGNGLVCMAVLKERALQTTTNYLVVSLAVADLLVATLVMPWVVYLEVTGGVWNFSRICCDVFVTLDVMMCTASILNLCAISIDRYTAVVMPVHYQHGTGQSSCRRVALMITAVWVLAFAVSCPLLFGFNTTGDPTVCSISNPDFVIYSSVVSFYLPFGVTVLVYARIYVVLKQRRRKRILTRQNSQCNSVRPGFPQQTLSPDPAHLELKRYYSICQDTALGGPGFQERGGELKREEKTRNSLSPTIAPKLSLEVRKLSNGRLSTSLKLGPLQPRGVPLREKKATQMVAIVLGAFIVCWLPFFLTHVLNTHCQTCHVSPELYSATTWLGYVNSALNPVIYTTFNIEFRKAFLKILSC
D2 ag-3: activates human D2 dopamine receptor in D3 counterscreen. Potency, µM (top dose mostly 76.9 µM), inactives show top-dose activation, usual class: activators. 5.9% of 2,300 active. DiscoveRx PathHunter D2 beta-arrestin, luminescence, 90 min; response scale: percent relative to full dopamine signal. shares compounds with D2 ag-1; note: potency is the fitted concentration of half-maximal effect; % of control where 0% means no effect; nearly all actives have a fitted effect of over 70% in size
Numbers without * were called inactive; ! = not active in a repeat. Unless noted, calls come from the whole dose curve; as a rule, active = well fitted activation curve with a large enough effect; inconclusive = small, poorly fitted or top-dose-only effect; inactive = flat fitted curve, though single readings scatter.

Screening COCCNC(=O)c1cccc(OC2CCN(C(C)COc3ccccc3)CC2)c1 (configuration not stated) returned D2 PAM-1 -2, D2 ag-1 45*, D2 ag-2 -3, D2 antagonist 25, D2 PAM-2 -15, D3 arrestin ag 0% and D2 ag-3 13%.
For CCOc1ccc(NC(=O)CCN2CCN(c3ccccc3F)CC2)cc1 the results were D2 PAM-1 14, D2 ag-1 79*, D2 ag-2 inconclusive, D2 antagonist 77*, D2 PAM-2 -20, D3 arrestin ag inconclusive and D2 ag-3 inconclusive.
`O=C(Nc1ccc(OCc2cc(=O)n3c4c(sc3n2)CCCC4)cc1)c1ccccc1` gave D2 ag-1 0 and D2 PAM-2 4.
`Cn1c2ccccc2c2cnn(CC(=O)NCCCN3CCN(c4ccccc4F)CC3)c(=O)c21` gave D2 PAM-1 -7, D2 ag-1 69*!, D2 ag-2 3, D2 antagonist 63*, D2 PAM-2 -24, D3 arrestin ag 13% and D2 ag-3 26%.
CCC(=O)N1CCc2cc(S(=O)(=O)NCCC(=O)Nc3cccc(SC)c3)ccc21 was read as D2 ag-1 0 and D2 PAM-2 2.
Screening Fc1ccc(Nc2nc(NCc3ccco3)c3ccccc3n2)cc1 returned D2 PAM-1 -33, D2 ag-1 5, D2 ag-2 -3, D2 antagonist -2 and D2 PAM-2 -16.
Screening O=C1CC(NC2CCN(C(=O)c3cccc(F)c3)CC2)C(=O)N1 (configuration not stated) returned D2 PAM-1 9, D2 ag-1 -1, D2 ag-2 0, D2 antagonist -23 and D2 PAM-2 5.
`CCN(CC)S(=O)(=O)c1cccc(C(=O)N/N=C2\CC(=O)CC(C)(C)C2)c1` gave D2 PAM-1 4, D2 ag-1 1, D2 ag-2 0, D2 antagonist -16, D2 PAM-2 -17, D3 arrestin ag -3% and D2 ag-3 2%.
Screening Nc1cccc(O)c1 returned D2 PAM-1 1, D2 ag-1 0, D2 ag-2 4, D2 antagonist 6, D2 PAM-2 13, D3 arrestin ag -2% and D2 ag-3 -3%.
Screening O=c1oc2ccccc2c(Nc2ccc(O)cc2)c1[N+](=O)[O-] returned D2 PAM-1 -4, D2 ag-1 1, D2 ag-2 -3, D2 antagonist -13 and D2 PAM-2 -5.
Screening C=C(C)C1CC=C(CN2CCC(C(=O)OCC)CC2)CC1 (configuration not stated) returned D2 PAM-1 -4, D2 ag-1 60*, D2 ag-2 10, D2 antagonist 72*, D2 PAM-2 -22, D3 arrestin ag -3% and D2 ag-3 20%.
For CCOc1ccc(NC(=O)CN(C)C(=O)CCC2CCCCC2)cc1OCC the results were D2 PAM-1 -16, D2 ag-1 -1, D2 ag-2 2, D2 antagonist 12, D2 PAM-2 6, D3 arrestin ag -4% and D2 ag-3 1%.
Screening CC(C)N1CCc2c(sc(NC(=S)NC(=O)c3ccccc3)c2C#N)C1 returned D2 PAM-1 -9, D2 ag-1 3, D2 ag-2 -9, D2 antagonist 1 and D2 PAM-2 1.
O=C(CNS(=O)(=O)c1ccccc1)OCc1cccc([N+](=O)[O-])c1 was read as D2 PAM-1 -21, D2 ag-1 41*, D2 ag-2 -1, D2 antagonist -18, D2 PAM-2 -18, D3 arrestin ag -1% and D2 ag-3 0%.
COc1ccc(OCCCC(=O)NNC(=O)CCN2CCN(c3ccccc3)CC2)cc1 was read as D2 PAM-1 -8, D2 ag-1 83*, D2 ag-2 7, D2 antagonist 71*, D2 PAM-2 -24, D3 arrestin ag 19% and D2 ag-3 15%.
For Cc1cccc(CN2C(=O)c3ccccc3S(=O)(=O)c3ccc(C(=O)OCC4CCCO4)cc32)c1 (configuration not stated) the results were D2 ag-1 1 and D2 PAM-2 -1.
For Cc1cccc(NC(=O)C2CCCN(S(=O)(=O)c3c(C)noc3/C=C/N(C)C)C2)c1C (configuration not stated) the results were D2 ag-1 0 and D2 PAM-2 -5.
`C=CCc1cccc2cc(C(=O)NCCc3c(C)[nH]c4c(C)cccc34)c(=O)oc12` gave D2 ag-1 0 and D2 PAM-2 -4.
For CSCC[C@H](NC(=O)C1CCN(S(=O)(=O)c2ccc(C)cc2)CC1)C(=O)NC1CCS(=O)(=O)C1 (some centres not stated) the results were D2 PAM-1 -6, D2 ag-1 53*, D2 ag-2 -3, D2 antagonist 13, D2 PAM-2 -18, D3 arrestin ag -2% and D2 ag-3 -3%.
For O=C(CN1CCN(c2ccc(O)cc2)CC1)Nc1ccc2c(c1)OCCCO2 the results were D2 PAM-1 15, D2 ag-1 35*, D2 ag-2 7, D2 antagonist 1, D2 PAM-2 -12, D3 arrestin ag 40µM* and D2 ag-3 35µM*.
For COc1ccc(/C(O)=C2/C(=O)C(=O)N(CCCN3CCOCC3)C2c2ccc(C(C)C)cc2)cc1 (configuration not stated) the results were D2 PAM-1 -2, D2 ag-1 -1, D2 ag-2 2, D2 antagonist 4 and D2 PAM-2 -2.
`O=CN1Cc2ccccc2-c2ccccc2C1` gave D2 PAM-1 -9, D2 ag-1 0, D2 ag-2 -1, D2 antagonist 4 and D2 PAM-2 -3.
Screening CC1CCCN(CCCNC(=O)C2CCCN(c3ncnc4c3nc3n4CCCCC3)C2)C1 (configuration not stated) returned D2 PAM-1 -17, D2 ag-1 0, D2 ag-2 -2, D2 antagonist -3 and D2 PAM-2 -2.
For CC1(C(=O)NS(=O)(=O)c2cccs2)CCN1C(=O)c1cccc(F)c1 (configuration not stated) the results were D2 PAM-1 0 and D2 ag-2 -2.
`CN1CCN(Cc2c(C#N)c3ccccc3n2C)CC1` gave D2 PAM-1 -4, D2 ag-1 0, D2 ag-2 -2, D2 antagonist 6 and D2 PAM-2 -19.
For COc1ccc(-n2c(C)c(C(C)=O)c3cc(OC(=O)c4ccc(C)cc4)ccc32)cc1 the results were D2 ag-1 1 and D2 PAM-2 -4.
